Results reported in PubChem BioAssay AID2685 (National Center for Advancing Translational Sciences (NCATS), 2010).
Among all 320,000 compounds or so, about 2,100 (0.66%) were called active. Roughly 53% stayed inconclusive and do not appear here. Calls come from the whole dose curve; as a rule, active = well fitted inhibition curve with a large enough effect in the signal ratio, with a control signal flat (not every such curve was filed as active); inconclusive = small, poorly fitted or top-dose-only effect, or effect the other way, or a change in a side signal; inactive = flat fitted curve, though single readings scatter; the % refers to the signal ratio. Only a selection was taken, and actives are over-represented in it overall.

Assay: qHTS Assay for Lipid Storage Modulators in Drosophila S3 Cells;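 for cell number change: cells counted by Cell Tracker Red CMTPX staining in the red channel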
Conditions: BODIPY lipid droplet fluorescence, 18-24 h, cells fed with added oleic acid; cell number change: measured here: cell count max response; series mostly up to 46.1 µM
How it was run: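 Drosophila S3 cells loaded with oleic acid (400 uM, as added) and compounds at several concentrations; lipid droplets imaged by 488-nm laser-scanning cytometry, 500–530 nm intensity and object ratio to cell channel. Percent activity normalized to 20 uM Triacsin C.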
Potency is the fitted concentration of half-maximal effect.

Compound	Potency	cell number change
O=[N+]([O-])c1ccc(N/N=C/c2sc(N3CCOCC3)nc2-c2ccccc2)c(S(=O)(=O)Nc2ccccc2Cl)c1	1.03 µM (active)	–
Cc1ccc(C(=O)N2CCN(Cc3ccccc3)CC2)o1	inactive	15.9%
OCCN1CCN(c2cc(C(F)(F)F)nc3c(F)cccc23)CC1	inactive	16.3%
CCc1nc2nc(C)c(NS(=O)(=O)c3ccc(C4CCCCC4)cc3)c(=O)n2[nH]1	inactive	–
C=CCn1c(SCc2ccc(C(=O)NCCO)cc2)nc2sc(C)c(C)c2c1=O	inactive	22.5%
O=C(Nc1ccc(Cl)c([N+](=O)[O-])c1)c1ccco1	inactive	-24.9%
O=C(COC(=O)Cn1cnc2ccccc21)NCCc1ccc(Cl)cc1	8.2 µM (active)	22.6%
COc1cc(NC(=O)c2ccccc2)ccc1NC(=O)c1cc2ccccc2o1	inactive	-16.3%
CC(=O)NNC(=O)CCn1c2c(c3ccccc31)CCCC2	inactive	1.32%
O=C(NC1CCCCC1)C1Cc2ccccc2CN1S(=O)(=O)c1ccc(F)cc1 (stereo not drawn)	inactive	-3.73%
NC(=O)c1nsc(C(=O)N(CC(=O)NC2CCCC2)c2ccc(F)c(Cl)c2)c1N	0.116 µM (active)	-7.14%
COc1cc(/C=C/C(=O)OCC(=O)N2CCC(C)CC2)ccc1O	inactive	24.6%
CC(=O)Nc1ccccc1/C=C/c1ccc2c(C)cc(C)c(O)c2n1	inactive	8.64%
CCCc1ccc(OCCNC(=O)C2CCCCC2)cc1	inactive	-6.51%
COC(=O)C1=C(C)N(Cc2ccccc2)C(=NCc2ccccc2)N[C@H]1c1cccc(F)c1	inactive	-6.29%
CCN1CCN(Cc2ccc(NC(=O)c3ccc(C)c(/C=C/c4cnc(Nc5cc(N6CCNCC6)nc(C)n5)cn4)c3)cc2C(F)(F)F)CC1	18.4 µM (active)	-17.2%
CCOC(=O)c1[nH]c(C)c(C(=O)NC2CCCCC2)c1C	inactive	-4.45%
O=C(NCCO)c1ccccc1O	inactive	26.5%
CC(C)C1Oc2ccccc2N(CC(=O)N(Cc2ccncc2)Cc2ccco2)C1=O (stereo not drawn)	inactive	-0.805%
O=C(OCc1ccc(F)cc1)c1cc(=O)c2ccccc2o1	inactive	11.3%
CC(C)(CNS(=O)(=O)c1ccc(F)cc1)CNS(=O)(=O)c1ccc(F)cc1	inactive	6.92%
COc1ccc(CC(NC(C)=O)C(=O)NC2CCN(c3nnnn3-c3ccccc3)CC2)cc1OC (stereo not drawn)	inactive	-4.36%
CC1(O)CC(=O)N(c2ccccc2)O1 (stereo not drawn)	inactive	5.56%
COc1ccc(S(=O)(=O)c2c(O)c3ccc(C(=O)Nc4ccc(F)cc4)cc3[nH]c2=O)cc1	inactive	-7.08%

Compound	Potency	cell number change
Cc1ccc(OCc2nnc(SCC(=O)NC3CCCCC3)n2C)cc1	inactive	20.5%
CCCNC(=O)c1cn(CC)c2cc(N3CCN(C(=O)c4ccco4)CC3)c(F)cc2c1=O	16.4 µM (active)	-23.8%
CC(=O)c1ccc(OC(C)C)c(CN2CCCCC2)c1	inactive	-4.17%
COc1ccc(C(NC(=O)CNC(C)=O)C(=O)Nc2ccc3c(c2)OCCO3)cc1 (stereo not drawn)	inactive	8.96%
COc1ccc(OC)c(NC(=O)CCN2C(=O)c3cccc([N+](=O)[O-])c3C2=O)c1	inactive	12.8%
CCN(CC)S(=O)(=O)c1ccc(OC)c(NC(=O)C2CC(=O)N(c3ccc4c(c3)OCCO4)C2)c1 (stereo not drawn)	inactive	-25.9%
N#Cc1ccccc1OCC(=O)NCC(c1ccc(F)cc1)N1CCOCC1 (stereo not drawn)	inactive	17.7%
Cc1cc(NC(=O)CCN2C(=O)/C(=C\c3ccccc3)SC2=S)no1	inactive	-8.06%
COc1ccc([C@@H]2C[C@@H](c3ccccc3)Oc3cc(OC)c(OC)c(OC)c32)cc1	inactive	-1.66%
COc1ccc(-n2ncc(C(C)NS(=O)(=O)c3cc(F)ccc3C)c2C)cc1 (stereo not drawn)	9.2 µM (active)	-20.2%
CCCNC(=O)Cn1c(=O)n(CC(=O)N2CCCCC2)c(=O)c2sccc21	inactive	-0.943%
N#C/C(=C(/O)c1ccc([N+](=O)[O-])o1)c1nc2ccccc2[nH]1	inactive	-1.26%
Cc1cc(C)c(OCC(=O)Nc2ccc(S(=O)(=O)N3CCOCC3)cc2)c(C)c1	2.31 µM (active)	10.8%
C=C(C)CSc1nnc([C@@H]2CCCN2)o1	inactive	9.92%
COc1ccccc1OCCNc1cc(N2CCCCC2)ccc1[N+](=O)[O-]	inactive	20.1%
COc1ccc(NC(=O)Nc2ccc(OC)cc2)cc1	inactive	-101%
COc1cc(/C=C2\SC(=S)N(CC(=O)O)C2=O)ccc1OS(=O)(=O)c1ccc(C)cc1	inactive	-2.94%
O=C(O)C(CCCCN1C(=O)c2ccccc2C1=O)N1C(=O)c2ccccc2C1=O (stereo not drawn)	29.1 µM (active)	-7.36%
CC(=O)Nc1ccc(C(=O)OCC(=O)N2CCC(Cc3ccccc3)CC2)cc1	2.91 µM (active)	-6.23%
CCOc1ccc(N(C(C)C(=O)NC2CCCCCC2)S(C)(=O)=O)cc1 (stereo not drawn)	inactive	–
COc1cc(NC(=O)C2CC(c3c(F)cccc3Cl)=NO2)c(OC)cc1Cl (stereo not drawn)	inactive	-7.33%
Cc1ccnc(NC(=O)CCC(=O)N(CC(=O)NCc2ccccc2)Cc2ccccc2)c1	inactive	14.2%
CC(NS(=O)(=O)c1ccc(OCC(=O)NCc2ccncc2)cc1)c1ccccc1 (stereo not drawn)	inactive	0.901%
CC1CN(C(=O)c2ccc(COc3ccccc3Br)o2)CC(C)O1 (stereo not drawn)	inactive	21.6%
